Molecules are shown by their SMILES. About 83,000 compounds went through this panel and 20% of them were active in at least one assay; those are over-represented in the sample as a whole.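 Cells were grown in 96-well plates and exposed to the test compound at a single concentration for 48 hours; results are reported as percent growth, with values below 10 considered active.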 A number with no mark means an inactive call. Calls of active or inactive are those of the source.

Some test systems named below: T-47D breast; BT-549 breast; MDA-MB-435 melanoma; SW-620 colon; MCF7 breast; HCT-116 colon; HCC-2998 colon; KM12 colon.
Holding throughout (test): NCI-60 one-dose screen, 48 h (100 = growth as untreated, 0 = no growth, -100 = all killed)
Holding throughout (settings): 10 µM unless noted

In the case of `COc1ccc(C2CCCCC2=O)cc1` (centres undefined), the growth is 100% with T-47D breast; 111% with BT-549 breast; 103% in the experiment on MDA-MB-435 melanoma; 104% with SW-620 colon; 103% in the experiment on MCF7 breast; 106% in the experiment on HCT-116 colon. The values for the growth in the experiment on HCC-2998 colon and in the experiment with KM12 colon were 107% and 112%, respectively.
Take `CC1CN(CCO)CC(C)O1` (centres undefined): the growth was 93% with T-47D breast; 108% in the experiment on BT-549 breast; 102% in the experiment on MDA-MB-435 melanoma; 102% with SW-620 colon; 109% in the experiment on MCF7 breast; 112% in the experiment with HCT-116 colon. Besides, the growth is 119% in the experiment on HCC-2998 colon and 101% in the experiment with KM12 colon.
With `CCCC(OC(C)=O)c1ccc2c(c1)OCO2` (centres undefined), the growth with T-47D breast was 100%; in the experiment with BT-549 breast, 110%; with MDA-MB-435 melanoma, 106%; in the experiment on SW-620 colon, 109%; in the experiment on MCF7 breast, 95.8%; with HCT-116 colon, 108%. Besides, the growth with HCC-2998 colon was 98%; with KM12 colon, 106%.
Take `CCOC(=O)C(CCC#N)(CCC#N)C(=O)OCC`: the growth in the experiment with T-47D breast was 112%; with BT-549 breast it was 98%; with MDA-MB-435 melanoma it was 101%; with SW-620 colon, 100%; with MCF7 breast it was 91.4%; in the experiment on HCT-116 colon, 97.3%. In addition, the growth with HCC-2998 colon was 97.6%; in the experiment on KM12 colon, 106%.
As for `Cc1ccc(C)c2c1CCC2=O`, the growth was 103% in the experiment with T-47D breast; 97.6% in the experiment on BT-549 breast; 93.3% in the experiment on MDA-MB-435 melanoma; 93.5% in the experiment with SW-620 colon; 94.7% with MCF7 breast; 93.1% in the experiment on HCT-116 colon. Further, the growth with HCC-2998 colon is 96.7%; in the experiment with KM12 colon, 100%.
On to `COc1ccc(C(=O)C(=O)c2ccccc2)cc1`, for which the growth with T-47D breast was 104%; with BT-549 breast, 112%; with MDA-MB-435 melanoma, 95.1%; with SW-620 colon, 100%; in the experiment on MCF7 breast, 103%; with HCT-116 colon it was 105%. The growth is 104% with HCC-2998 colon and 102% with KM12 colon.
With `CCCCNC(=O)c1ccc(OCC)cc1`, the growth with T-47D breast was 96.1%; in the experiment with BT-549 breast it was 99.9%; in the experiment with MDA-MB-435 melanoma, 103%; in the experiment on SW-620 colon it was 97.9%; in the experiment with MCF7 breast it was 88.6%; with HCT-116 colon it was 90.5%. Moreover, the growth is 104% in the experiment on HCC-2998 colon and 106% in the experiment on KM12 colon.
`CC(C)(C)[Si](C)(C)OCC1OC(n2cnc3c(N)ncnc32)CC1OS(C)(=O)=O` (centres undefined): the growth is 97.8% in the experiment on T-47D breast; 107% with BT-549 breast; 112% in the experiment on MDA-MB-435 melanoma; 98.1% in the experiment on SW-620 colon; 105% in the experiment on MCF7 breast; 102% in the experiment with HCT-116 colon. Also, the growth is 103% in the experiment with HCC-2998 colon and 95.7% in the experiment on KM12 colon.
For the molecule `Cc1ccc(NCN2C(=O)c3ccccc3C2=O)c(C)n1`, the growth in the experiment on T-47D breast is 119%; in the experiment with BT-549 breast, 108%; in the experiment on MDA-MB-435 melanoma, 105%; in the experiment on SW-620 colon, 108%; in the experiment with MCF7 breast, 112%; with HCT-116 colon, 101%. Further, the growth in the experiment with HCC-2998 colon is 106%; in the experiment on KM12 colon, 99.5%.
In the case of `CCCCOC(=O)c1ccccc1O`, the growth is 107% with T-47D breast; 109% in the experiment on BT-549 breast; 97.5% in the experiment with MDA-MB-435 melanoma; 101% in the experiment with SW-620 colon; 98% with MCF7 breast; 109% with HCT-116 colon. Also, the values for the growth in the experiment on HCC-2998 colon and in the experiment on KM12 colon were 122% and 106%, respectively.
Consider `CCCCCCCCCCCCSC1=C(Cl)C(=O)C(OC)=C(OC)C1=O`, for which the growth with T-47D breast was 14.1%; with BT-549 breast, 58.3%; with MDA-MB-435 melanoma, 25.9%; in the experiment with SW-620 colon, 27.5%; with MCF7 breast it was 6.48% (active); with HCT-116 colon, 16%. Moreover, the values for the growth with HCC-2998 colon and with KM12 colon were 4.65% (active) and 24.4%, respectively.
Regarding `ClCc1cccc2c(CCl)cccc12`, the growth is 4.84% (active) with T-47D breast; -74% (active) in the experiment on BT-549 breast; 84.3% with MDA-MB-435 melanoma; 70.8% with SW-620 colon; 24.4% in the experiment with MCF7 breast; -86.3% (active) in the experiment with HCT-116 colon. Besides, the values for the growth in the experiment with HCC-2998 colon and with KM12 colon were 55.8% and 13.7%, respectively.
In the case of `CCOC(=O)N[C@H]1CCc2cc(OC)c(OC)c(OC)c2-c2ccc(SC)c(=O)cc21`, the growth in the experiment on T-47D breast was 47.7%; in the experiment on BT-549 breast, -9.25% (active); with MDA-MB-435 melanoma, -17.1% (active); with SW-620 colon, 17.4%; in the experiment on MCF7 breast, 13.5%; in the experiment on HCT-116 colon, 2.61% (active). Moreover, the growth in the experiment with HCC-2998 colon was 12.2%; with KM12 colon it was 2.56% (active).
On to `CCOC(=N)CC(=O)Nc1cccc(C)c1Cl`, for which the growth in the experiment on T-47D breast was 95%; in the experiment with BT-549 breast, 103%; in the experiment on MDA-MB-435 melanoma, 98.6%; in the experiment with SW-620 colon, 94.9%; with MCF7 breast it was 89.5%; in the experiment on HCT-116 colon, 96.3%. Also, the values for the growth with HCC-2998 colon and with KM12 colon were 102% and 96.7%, respectively.
For the molecule `CN(C(=S)S(=O)(=O)C12CC3CC(CC(C3)C1)C2)c1ccccc1`, the growth in the experiment on T-47D breast is 87.1%; with BT-549 breast, 123%; with MDA-MB-435 melanoma, 98.8%; in the experiment on SW-620 colon, 69.7%; with MCF7 breast, 99.4%; in the experiment on HCT-116 colon, 93.5%. For the same molecule, the growth in the experiment with HCC-2998 colon is 104%; in the experiment on KM12 colon it was 109%.
`CS(=O)(=O)c1ccc(/C=C\C(=O)O)cc1`: the growth with T-47D breast was 103%; in the experiment with BT-549 breast, 102%; in the experiment on MDA-MB-435 melanoma it was 101%; with SW-620 colon it was 81.5%; with MCF7 breast, 95.8%; in the experiment with HCT-116 colon, 93.7%. Moreover, the growth with HCC-2998 colon was 110%; in the experiment with KM12 colon, 94%.
On to `ON1CCCC1`, for which the growth in the experiment with T-47D breast is 98.6%; in the experiment with BT-549 breast, 96.7%; in the experiment on MDA-MB-435 melanoma it was 107%; in the experiment on SW-620 colon, 101%; with MCF7 breast, 95%; in the experiment with HCT-116 colon, 97.4%. In addition, the growth with HCC-2998 colon is 98.8%; in the experiment with KM12 colon, 110%.
Turning to `COC1C(=O)CCC2(CO2)C1(O)C1(C)OC1CCC(C)C` (centres undefined), the growth with T-47D breast was 81.2%; in the experiment with BT-549 breast, 77.4%; in the experiment on MDA-MB-435 melanoma, 63.8%; with SW-620 colon, 60.5%; in the experiment with MCF7 breast, 69.1%; with HCT-116 colon, 52.5%. Also, the growth in the experiment on HCC-2998 colon was 76.4%; in the experiment on KM12 colon, 74%.
